Shown are actives, neighbours in structure and some others; about 21% of the full set was active somewhere.
Pf growth 96h – Primary qHTS for delayed death inhibitors of the malarial parasite plastid, 96 hour incubation; AID 504834, 2011; P. falciparum luciferase reporter growth, 96 h; hit rate 6.9% among 320,000; Potency, µM (doses to about 28.7 µM), for inactives: at the highest dose activity change, negative = inhibition, usual class: inhibitors; note: potency is the fitted concentration of half-maximal effect; % is set by controls: 0 for no effect and ±100 for the full control effect
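Two-generation exposure (96 h) targets delayed-death phenotype. Reporter parasites carrying integrated firefly luciferase, in red cells at 2% hematocrit and 0.05% parasitemia final, kept at 37 C, 5% CO2; luminescence loss indicates inhibition.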
Shiga inhibitor – A qHTS for Small Molecule Inhibitors of Shiga Toxin; Vero cells, Shiga toxin protein synthesis inhibition reporter; hit rate 9.2% among 290,000; inhibition, % at 38.7 µM; AID 2315, 2010; in the data active = inhibition mostly above about 28%, no sharp cut-off; inactive = mostly below about 43%; note: 0% is about no effect
Pf growth 48h – Primary qHTS for delayed death inhibitors of the malarial parasite plastid, 48 hour incubation; Potency, µM (titrated, usually from 28.7 µM), for the others: at the highest dose activity change, negative = inhibition, most hits filed as inhibitors; P. falciparum luciferase growth in erythrocytes, 48 h; hit rate 5.9% among 310,000; note: potency is the fitted concentration of half-maximal effect; % is set by controls: 0 for no effect and ±100 for the full control effect
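In quantitative HTS format, infected erythrocytes bearing luciferase-reporter parasites were treated for a single generation at 37 C. Luminescence after adding detection reagent served as the growth measure.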
Giardia FBPA inh – qHTS Assay for Inhibitors of Fructose-1,6-bisphosphate Aldolase from Giardia Lamblia; A8B2U2; purified Giardia FBPA; Potency, µM (titrated, usually from 59.6 µM), without a hit: at the highest dose activity, negative = inhibition, usual class: inhibitors; hit rate 0.71% among 290,000; note: potency is the fitted concentration of half-maximal effect; % is set by controls: 0 for no effect and ±100 for the full control effect; nearly all actives have a fitted effect of over 55% in size
Target sequence (A8B2U2 whole entry, looked up): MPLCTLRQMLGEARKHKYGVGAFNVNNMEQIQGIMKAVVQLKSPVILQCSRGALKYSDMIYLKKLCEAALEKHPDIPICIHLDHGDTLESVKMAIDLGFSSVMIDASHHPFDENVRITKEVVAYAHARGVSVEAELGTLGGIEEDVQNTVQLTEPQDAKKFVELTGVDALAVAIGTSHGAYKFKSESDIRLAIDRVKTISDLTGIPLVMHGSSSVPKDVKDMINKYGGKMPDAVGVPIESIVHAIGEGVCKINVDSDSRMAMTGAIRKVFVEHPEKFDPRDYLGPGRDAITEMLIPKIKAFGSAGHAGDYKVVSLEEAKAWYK
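Giardia FBPA (40 nM reagent) was preincubated 10 min at RT with compound (up to 57.5 uM final), then substrate plus GAPDH/TPI/NAD/arsenate coupling system with diaphorase/resazurin was added; resorufin fluorescence (525/598 nm) was read after 20 min.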
Cycloheximide cs – Cycloheximide Counterscreen for Small Molecule Inhibitors of Shiga Toxin | hit rate 12% among 300,000 | max response, % | AID 2314, 2010 | cell reporter, cycloheximide protein synthesis inhibition counterscreen; in the data active = max response mostly above about 13%, no sharp cut-off; inactive = mostly below about 14%; note: read at 38.3 µM for the half of the compounds with a filed dose; 0% is about no effect
NS1 function inh – qHTS Assay for Inhibitors of Influenza NS1 Protein Function; Potency, µM (top dose mostly 46.1 µM), inactives show at the top dose activity, positive = more growth; hit rate 0.4% among 270,000; AID 2326, 2010; calls by dose curve; note: potency is the fitted concentration of half-maximal effect; actives are rising curves; nearly all actives have a fitted effect of over 50% in size
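A cell-based growth assay was used: compounds that relieve NS1-induced slow growth of budding yeast raise OD600. Assay medium was yeast nitrogen base with ammonium sulphate and -URA supplement, pH 6.0, with 2% galactose.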
The depositor's hits bear a star; u = inconclusive; x = no result shown; [ ] = remark or other dose. Unless noted, calls come from the whole dose curve; as a rule, active = well fitted curve in the direction sought with a large enough effect; inconclusive = small, poorly fitted or top-dose-only effect, or another doubt; inactive = no such curve, though single readings can be large; an effect the other way counts as inactive or inconclusive.

SMILES	Pf growth 96h	Shiga inhibitor	Pf growth 48h	Giardia FBPA inh	Cycloheximide cs	NS1 function inh
Cc1cccc(C2c3[nH]c4ccccc4c3CCN2C(=O)c2cc(CC(C)C)nc(C)n2)n1 (configuration not stated)	u	-5	12µM*	-8%	-2	-7%
COCC(=O)N1CCC[C@@]2(CCN(c3ncccn3)C2)C1	x	x	x	10%	x	x
Cc1nc2ccc(NC(=O)c3ccc4ccccc4n3)cc2s1	132%	102*	70%	11%	28*	x
CC1CCC(C(C)C)C(OC(=O)C[n+]2cc(-c3ccc(Cl)cc3)n3c2CCCCC3)C1 (configuration not stated)	2.9µM*	18	2.9µM*	7%	0	x
COc1ccccc1CNC(=O)c1ccc(CNc2c(N3CCCC3)c(=O)c2=O)cc1	4.7µM*	-10	u	3%	-6	-35%
COc1ccc(OCc2cc(C(=O)NC(C)Cc3cnccn3)no2)c(Cl)c1 (configuration not stated)	u	72*	-3%	0%	31*	5%
CC(C)(C)c1ccc(/C=N/NC(=O)C[n+]2ccccc2)cc1	-19%	12	u	-13%	7	-2%
CCOc1ccc(CNCCN2CCCC2)cc1	u	-9	u	u	-2	-16%
CCOc1ccc(C(=O)C[n+]2cccc3cc(C)ccc32)cc1	7%	0	8.3µM*	-2%	-3	6%
COc1ccc(N=C2SC(C(=O)N3CCN(c4ccc([N+](=O)[O-])cc4)CC3)CC(=O)N2C)cc1 (configuration not stated)	-18%	20	15µM*	2%	-1	-3%
Cc1ccc(NC(=O)CN(C)S(=O)(=O)c2cccc3cccnc23)cc1C	13µM*	15	15%	-8%	-1	12%
COc1cccc(NC(=O)N2CCC(NC(=O)C(Cc3ccccc3F)NC(C)=O)CC2)c1 (configuration not stated)	8%	-6	-3%	x	-5	2%
Cc1nc2nc(CCNS(=O)(=O)c3ccc(Cl)cc3)cn2nc1C	39%	-2	17%	-16%	11	-3%
CC(C)(C)NC(=O)C(c1ccco1)N(C(=O)Cn1nnc(-c2ccc(F)cc2)n1)c1cccc(F)c1 (configuration not stated)	-3%[5.75 µM]	10	u	-7%	-4	-33%
CCOC(=O)c1ccc(NC(=O)Nc2ncc(Cl)cc2Cl)cc1	9%	22	4%	-15%	17*	-6%
COc1ccc(CCN2C(=NC(=O)CC(C)C)SC3CS(=O)(=O)CC32)cc1OC (configuration not stated)	2%	-8	12%	1%	5	10%
O=C(/C=C/Nc1cccc(F)c1)c1ccco1	u	76*	x	-3%	35*	-121%
Cc1nn(-c2ccccc2)c2c1C(c1ccco1)C(C#N)=C(N)O2 (configuration not stated)	5%	55*	u	u	40*	-82%
O=C(NCC1CCCO1)c1cc(S(=O)(=O)N2CCCC2)c(Cl)cc1Cl (configuration not stated)	-3%	9	4%	3%	14	1%
Cc1ccc(NS(=O)(=O)c2cccc3nsnc23)cc1C	4.1µM*	-12	0%	-11%	-1	1%
COc1ccc(-c2nnc(SCC(=O)N3CCOCC3)o2)cc1OC	12µM*	11	11%	-1%	1	9%
Cc1ccccc1C([O-])=Nc1ccc[n+](-c2nc3ccccc3nc2NS(=O)(=O)c2ccccc2)c1	12µM*	20	u	-18%	-3	1%
CCCCN1C(=O)c2ccc(C(=O)Nc3c(N)n(CCCC)c(=O)n(C)c3=O)cc2C1=O	5.2µM*	4	6%	5%	-5	-18%
Cc1cccc(NCCC(=O)c2ccc(Br)cc2)c1	34%	42	13%	5%	24*	-18%
Cc1nn(C)cc1/C=N/NC(=O)c1ccco1	31%	82*	52%	6%	38*	-4%
SMILES	Pf growth 96h	Shiga inhibitor	Pf growth 48h	Giardia FBPA inh	Cycloheximide cs	NS1 function inh
O=Cc1ccc(-n2cncn2)cc1	1%	-8	17%	5%	-5	-5%
O=C(N/N=C/c1ccccc1C(=O)O)c1ccccc1Br	0%	38	21%	0%	7	x
Cc1cc(C(=O)N/N=C/c2cn(C)nc2C)c2ccccc2n1	17%	-3	0%	x	-4	-3%
Cc1ccc(NC(=O)COC(=O)c2ccc3c(c2)OCCO3)cc1S(=O)(=O)N1CCOCC1	-20%	3	-9%	0%	27	x
Fc1ccc(OCCCCN2CCOCC2)cc1	u	-3	15%	-3%	-3	x
CC(C)CNC(=O)CSc1n[nH]c(=O)n1CCc1ccccc1	3%	-24	1%	7%	0	14%
N#Cc1cccc(-c2ccc3ncnc(NC4CCNCC4)c3c2)c1	x	x	x	0%	x	x
CCc1c(C)sc(NC(=O)c2ccoc2C)c1C(N)=O	u	12	27%	x	22*	-12%
CN(C)S(=O)(=O)n1cc(/C=C(\NC(=O)c2ccccc2)C(=O)N2CCCC2)c2ccccc21	u	-9	u	10%	-2	16%
CC12CCC(=O)N1C(C(=O)N1CCN(c3ccc(C(F)(F)F)cc3[N+](=O)[O-])CC1)CS2 (configuration not stated)	-10%	-6	-3%	x	-2	2%
C=CCN1C(=O)C(CC(=O)O)SC1=Nc1ccc(C(=O)O)cc1 (configuration not stated)	15%	-5	-25%	6%	10	0%
CN1/C(=C/C(=O)C2CCC2)Sc2ccccc21	3%	139*	153%	0%	57*	-70%
CC(=O)Nc1cc2c(ccc3ccccc32)oc1=O	0%	16	4%	-2%	6	x
CCOc1ccc(C(=O)Cc2ccc3oc(C(=O)O)cc3c2)c(O)c1	63%	1	10%	u	1	-5%
FC(F)(F)c1cc(CO[C@@H]2CCCN[C@@H]2c2ccccc2)cc(C(F)(F)F)c1	u	x	12µM*	x	x	x
O=C(NC1CCCCCC1)c1ccc(Cl)c(S(=O)(=O)N2CCOCC2)c1	-26%	-3	u	3%	1	0%
O=C(COC(=O)c1ccccc1)NCCC1=CCCCC1	28%	13	17%	4%	14*	x
CCCC(O)(c1ccc(OC)cc1)C(CN1CCOCC1)c1ccc(Cl)cc1 (configuration not stated)	-13%	1	u	1%	-4	-2%
O=C1ON=C(c2ccc([N+](=O)[O-])cc2)/C1=C/c1ccccc1O	22%	-6	30%	-10%	-2	11%
COc1cc(NC(=O)c2cc(C)on2)cc(C(=O)Nc2cccc(C(F)(F)F)c2)c1	u	1	u	-3%	-3	-15%

Source: PubChem (National Center for Advancing Translational Sciences (NCATS))
